Results on 14 compounds are retold here after PubChem BioAssay (NCI).

About 83,000 compounds went through this panel and 20% of them were active in at least one assay; those are over-represented in the sample as a whole.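 Plates (96-well) were seeded with cells, treated with compound at one concentration, and incubated for 48 hours before percent growth was determined.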 Values without a mark were called inactive. How the source made its calls: active means growth percent below 10; inactive means the rest.

In the test the test system is IGROV1 ovarian. Kind of test: NCI-60 one-dose screen, 48 h (100 = growth as untreated, 0 = no growth, -100 = all killed). As to conditions: 10 µM unless noted.
As for `COc1ccc(/C=N/NC(=O)c2c(N)nn(C)c2Nc2ccccc2)cc1Oc1ccccc1`, the growth is 93.5%. To `COc1ccc(/C=N/N=C(/c2ccccc2)c2ccc3nc(-c4ccc(Cl)cc4)[nH]c3c2)cc1` belongs 97.5%; to `O=C(Nc1cc(C(F)(F)F)cc(C(F)(F)F)c1)Nc1ccc2oc(=O)ccc2c1`, 17.3%. In the case of `COc1ccc(/C=N/NC(=O)CSc2nc(-c3cnccn3)cc(-c3cccs3)c2C#N)cc1OC`, the growth was 104%.

Consider `CNC(=O)c1cc(N2CCc3cc(NC(=O)Nc4ccc(N5CCN(C)CC5)c(C(F)(F)F)c4)ccc32)ccn1`, for which the growth is 96.2%. As for `Clc1cccc(/C=N/Nc2nc(N/N=C/c3cccc(Cl)c3)nc(N3CCCCC3)n2)c1`, the growth was 105%.

Consider `NS(=O)(=O)c1nnc(/N=C/c2c(O)[nH]c3ccccc23)s1`, for which the growth is 76.5%.

`COc1ccc(-c2cc(-c3ccc(N(C)C)cc3)n3c(n2)nc2ccccc23)cc1`: the growth is 77.6%. For the compound `Nc1nc(=O)n([C@H]2C[C@H](O)[C@@H](CO)O2)cc1C=O`, the growth is 106%.

Turning to `Cc1ccc(-c2csc(N/N=C/c3cccs3)n2)cc1`, the growth is 86.3%. To `CCCCCCOC(=O)c1cc(-c2ccc(F)cc2)nc2ccccc12` belongs 88.3%. As for `COc1cc2oc(-c3cccc(NC(=O)c4cccc([N+](=O)[O-])c4)c3)cc(=O)c2c(OC)c1OC`, the growth is 64.6%.

With `COc1cccc(N2CCN(C3=C(Cl)C(=O)c4ncccc4C3=O)CC2)c1`, the growth was 80.8%. To `CCCCCCNC(=O)Oc1ccc(/C(=C(/C)c2ccc(Cl)cc2)c2ccc(OCCN3CCCCCC3)cc2)cc1` belongs 68.4%.
